# HT1080 IDH1KD tx: HT-1080 IDH1 knockdown cell toxicity (counter line); Potency, µM (highest dose often 46.1 µM), without a hit: top-dose activity, negative = toxicity, hits mostly cytotoxic; hit rate 2% among 360,000; HT-1080 IDH1 knockdown viability, ATP luminescence, 48 h; AID 686971;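 further: potency means the concentration at half of the fitted maximal effect; 0% = DMSO wells and -100% = cell-free medium wells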
#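 Luminescent ATP read-out (CellTiter-Glo, 10 min at room temperature) after 48 h compound exposure at 37 °C gave viability of IDH1-knockdown HT-1080 cells. Activity was normalised to DMSO and cell-free wells, then fitted as concentration-response curves.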
# HT1080-NT tox: kills 2HG-producing HT-1080-NT fibrosarcoma cells | HT-1080-NT fibrosarcoma viability, CellTiter-Glo ATP luminescence, 48 h | Potency, µM (series often up to 46.1 µM), without a hit: at the top dose activity, negative = less viability, hits mostly cytotoxic | hit rate 1.6% among 360,000 | AID 686970;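 further: NT is the 2HG producing partner of a matched IDH1 knockdown line; potency means the concentration at half of the fitted maximal effect; 0% = DMSO-treated cells and -100% = media-only wells without cells; nearly all actives have a fitted effect of over 55% in size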
#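 Read-out is CellTiter-Glo luminescence after 10 minutes at room temperature, following 48 hours' compound treatment of HT-1080-NT cells (750 cells/well, RPMI, 5% FBS, 37 degrees C).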
# ALOX12 inh: ALOX12 (human) lipoxygenase inhibition; P18054; purified 12hLO, xylenol orange hydroperoxide absorbance; Potency, µM (titrated, usually from 108 µM), for inactives: at the highest dose activity change, negative = inhibition, usual class: inhibitors; hit rate 1.1% among 580,000; further: potency means the concentration at half of the fitted maximal effect
# Target sequence (P18054 whole entry, looked up): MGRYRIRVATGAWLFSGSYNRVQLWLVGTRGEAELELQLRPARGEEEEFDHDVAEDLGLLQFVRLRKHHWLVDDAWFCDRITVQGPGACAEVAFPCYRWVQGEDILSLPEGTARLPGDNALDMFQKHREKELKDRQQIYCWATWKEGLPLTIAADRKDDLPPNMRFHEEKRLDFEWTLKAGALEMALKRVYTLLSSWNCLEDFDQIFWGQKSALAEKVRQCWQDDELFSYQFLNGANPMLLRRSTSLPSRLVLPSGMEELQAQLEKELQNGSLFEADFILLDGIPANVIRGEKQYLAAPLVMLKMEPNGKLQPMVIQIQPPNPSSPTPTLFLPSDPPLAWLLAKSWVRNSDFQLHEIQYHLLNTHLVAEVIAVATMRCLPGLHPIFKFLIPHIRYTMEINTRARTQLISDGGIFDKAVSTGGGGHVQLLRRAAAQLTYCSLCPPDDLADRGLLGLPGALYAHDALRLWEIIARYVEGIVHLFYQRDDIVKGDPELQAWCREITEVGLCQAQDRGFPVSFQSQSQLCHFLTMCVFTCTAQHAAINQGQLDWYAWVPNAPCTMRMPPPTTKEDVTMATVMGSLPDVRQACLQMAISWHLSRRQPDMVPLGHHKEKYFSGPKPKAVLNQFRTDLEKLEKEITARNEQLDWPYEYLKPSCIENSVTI
#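 Purified human 12hLO at 150 nM in 25 mM Hepes, 0.01% Triton X-100, pH 7.0, preincubated 15 min at room temperature with compound. Reaction started with 40 uM arachidonic acid, 30 min at room temperature. Hydroperoxide measured by Fe-xylenol orange, 573/405 nm absorbance ratio.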
# DT40 TDP1 no CPT: qHTS for Inhibitors of human tyrosyl-DNA phosphodiesterase 1 (TDP1): qHTS in cells in absence of CPT | DT40 Tdp1-/- hTDP1 cells, no CPT, ATP luminescence, 48 h | Potency, µM (series often up to 46.2 µM), for inactives: top-dose activity change, negative = growth inhibition, hits mostly inhibitors | hit rate 15% among 420,000 | AID 686978, 2013; further: potency means the concentration at half of the fitted maximal effect; nearly all actives have a fitted effect of over 55% in size
#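 Chicken DT40 Tdp1-/- cells complemented with human TDP1, screened without camptothecin (DMSO vehicle only), 400 cells/well. Compounds pin-transferred, cells incubated at 37 °C for at least 48 hr. Growth read as ATP-dependent luminescence (CellTiter-Glo, 30 min at RT).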
# IL-1B inflam inh: blocks inflammasome-driven IL-1 beta release | activity change, % at 57.5 µM | THP-1 LPS/ATP IL-1B secretion, AlphaLISA, 16 h; stronger effect = lower value | hit rate 4.7% among 360,000; in the data active means activity change below about -50%; inconclusive means mostly about -30% to -49%
#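 Secreted IL-1B measured by AlphaLISA bead assay after 16 h compound exposure of THP-1 cells; compounds (final up to 57.5 uM) added 1 h before LPS (250 ng/mL) and ATP (1.25 mM) stimulation; lower signal means less secretion.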
# TDP1 cell CPT: growth inhibition of DT40 Tdp1-/-;hTDP1 cells with camptothecin (screen for TDP1 inhibitors); chicken DT40 Tdp1-/-;hTDP1 cells + 20 nM CPT, ATP luminescence, 48 h; Potency, µM (highest dose often 46.2 µM), without a hit: top-dose activity change, negative = growth inhibition, most hits filed as inhibitors; hit rate 12% among 420,000; AID 686979; further: potency means the concentration at half of the fitted maximal effect; nearly all actives have a fitted effect of over 55% in size
#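 Cell growth measured by CellTiter-Glo luminescence after a minimum 48 h, 37 C compound exposure with 20 nM CPT in Tdp1-knockout DT40 cells stably expressing hTDP1, seeded 400/well; qHTS titration format.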
# * hit, by the source's call; i = inactive; ? = inconclusive; . = no result shown; ! = repeats disagree; [ ] = another dose, or the depositor's remark. The entries come from a sample that favours hits as a whole. Unless noted, the call rests on the fitted dose curve; in most records, active means well fitted curve in the direction sought with a large enough effect; inconclusive means small, poorly fitted or top-dose-only effect, or another doubt; inactive means no such curve, though single readings can be large; an effect the other way counts as inactive or inconclusive. Unless noted, on the % scale 0 is the no-effect control and ±100 the full control effect.
SMILES,HT1080 IDH1KD tx,HT1080-NT tox,ALOX12 inh,DT40 TDP1 no CPT,IL-1B inflam inh,TDP1 cell CPT
CC(C)c1ccc(NC(=O)C2(C)Cc3c(-c4ccc5c(c4)OCO5)ccnc3O2)cc1 (stereo not drawn),-14%,-21%,-11%,?,57,23µM*
CC(=O)c1ccc(S(=O)(=O)N2CCN(C(=O)c3ccc(-n4nc(C)c(Cl)c4C)cc3)CC2)cc1,-12%,-5%,-12%,13µM*,-14,16µM*
Cc1[nH]c2ccccc2c1/C=N/Nc1ccc([N+](=O)[O-])cc1S(=O)(=O)Nc1ccc(Cl)cc1,9%,1%,?,15µM*,1,21µM*
CC(=O)Oc1ccc2c(c1C(C)C)CCC1C(C)(C)CCC[C@@]21C (stereo partly drawn),.,.,.,-2%,.,-24%
Cn1c(-c2ccc(C(C)(C)C)cc2)n[nH]c1=S,-2%,-12%,?,?,15,?
CN(C)CCNc1nc(-c2ccco2)c2c(c1C#N)CC(C)(C)OC2,-9%,-13%,-6%,-17%,7,-29%
COc1cccc(-c2cnc(C(O)c3ccc(Cl)cc3)[nH]2)c1 (stereo not drawn),-3%,4%,-7%,?,35,26µM*
CC(C)(CO)NC(=O)c1ccc(Cl)cc1,.,.,9%,.,.,.
COc1ccc(C(=O)/C=C/c2ccccc2Cl)cc1CSCC(=O)O,.,.,-35%,.,.,.
Cc1cccc(Nc2nnc(SCC3CCCCO3)s2)c1 (stereo not drawn),-16%,-3%,0%,?,-5,23µM*
O=C(NCc1ccccc1)NC(c1ccccc1)c1cccs1 (stereo not drawn),.,.,27%,.,.,.
O=C(C(Sc1ccccc1)c1ccccc1)N1CCN(c2ccccc2)CC1 (stereo not drawn),-12%,-5%,0%,?,?,?
Cc1nn(-c2ccccc2)c(N2CCCC2)c1/C=N/NC(=S)Nc1ccccc1C(F)(F)F,3%,3%,35µM*,?,-11,?
Cc1nc(C)c(C(=O)N(c2ccccc2F)C(C(=O)NCC2CCCO2)c2ccccc2)s1 (stereo not drawn),10%,15%,-6%,?,-6,26µM*
Cc1nn(-c2ccccc2)c(C)c1/C=N/NC(=O)c1ccc(F)cc1,-1%,4%,-3%,-20%,-24,-11%
COc1nnc(-c2ccc(N3CCCCC3)c(NC(C)=O)c2)c2ccccc12,5%,3%,-9%,18µM*,?,?
Oc1cccc(/C=N/N2CCN(C3c4ccccc4-c4ccccc43)CC2)c1,23µM*,?,-16%,?,-57*,?
COc1ccc(Nc2cc(C(=O)NCc3ccco3)c3ccccc3n2)c(OC)c1,-3%,-1%,-9%,23µM*,9,?
COc1ccc(N2CC(C(=O)N3CCC(C(=O)N4CCC(C#N)CC4)C3)NC2=O)cc1 (stereo not drawn),.,.,34%,.,.,.
COc1ccc(C2NC(=S)NC3=C2CCCC3=C2SCCS2)cc1 (stereo not drawn),6.5µM*,9.2µM*,?,2.9µM*,-82*,2.3µM*
CC(C)N1CCN(C2CCOC3(CCN(C(=O)NCc4ccccc4)CC3)C2)CC1 (stereo not drawn),.,.,33%,.,.,.
N#Cc1ccccc1NC(=O)c1ccco1,.,.,29%,.,.,.
Cc1cc(C)c(NC(=O)c2cc(S(=O)(=O)N3CCN(c4ccccc4F)CC3)ccc2F)c(C)c1,.,.,0%,4.1µM*,.,?
COc1ccc(C(=O)N2CC3CC(C2)[C@H]2CCCC(=O)N2C3)cn1 (stereo partly drawn),.,.,15%,.,.,.
COc1ccc(C2=Nn3c(nnc3-c3ccco3)SC2)cc1OC,-13%,-22%,-17%,23µM*,-16,?
SMILES,HT1080 IDH1KD tx,HT1080-NT tox,ALOX12 inh,DT40 TDP1 no CPT,IL-1B inflam inh,TDP1 cell CPT
CC(C)(C)c1ccc(C(=O)OCc2c(Cl)cccc2Cl)cc1,.,.,-14%,.,.,.
O=C(OCc1cccc([N+](=O)[O-])c1)c1cccnc1Cl,29%,10%,-18%,-5%,-18,-2%
CCC1CCc2sc(C(=O)N(C)CC(=O)Nc3ccc(OC)cc3)cc2C1 (stereo not drawn),22%,6%,-25%,21µM*,-3,?
CC(=O)C1CCCN(C(=O)c2ccc3oc(CCc4ccccc4)nc3c2)C1 (stereo not drawn),-8%,-2%,32%,?,14,?
Cc1cccc(-c2nc3c(cnn3-c3ccccc3)c(=O)n2-c2ccc(Br)cc2)c1,.,.,5%,18µM*,.,?
COc1cc2ccccc2cc1C(=O)Nc1cccc(-c2nc3cc(C)c(C)cc3o2)c1,.,.,-22%,15µM*,.,?
O=C(N/N=C/c1cccs1)c1n[nH]c2c1CCCC2,15µM*,21µM*,i,21µM*,-26,?
Cc1ccc(-n2nnnc2SCC(=O)Nc2ccccc2N2CCCCC2)cc1C,-13%,-9%,1%,18µM*,-8,?
CCOc1cc(OCC)cc(C(=O)NC(=S)Nc2cccc(C(F)(F)F)c2)c1,6%,10%,?,0%,2,-28%
CCc1nc2c(OCc3ccccc3C(=O)OC)cccn2c1N(C)C(=O)c1cccs1,-25%,-26%,-4%,29µM*,4,?
O=C(CNc1ccccc1)c1ccc([N+](=O)[O-])cc1,2%,2%,?,16µM*,3,15µM*
OCC1(Cc2ccc(Cl)cc2)CCN(Cc2ccc(Oc3ncccn3)cc2)CC1,?,-14%,-26%,-19%,-90*,-25%
OC1NC(=S)N(c2ccccc2)C1O (stereo not drawn),4%,7%,0%,-1%,11,3%
Cc1ccccc1SCC(=O)N1CCN(c2ccc(C(F)(F)F)cn2)CC1,-12%,-13%,?,23µM*,-92*,?
COc1ccc([C@H]2CC(=O)C=C(c3ccc4ccn(C)c4c3)C2)cc1,?,?,1%,18µM*,?,?
O=C(COc1ccc2ccc(=O)oc2c1)Nc1ccc(CCO)cc1,11%,2%,12%,-5%,6,-7%
CCc1cc2c3c(c1)C1(C(=O)N3C(C)(C)C=C2C)C(C#N)=C(N)Oc2[nH]c(=O)[nH]c(=O)c21 (stereo not drawn),16µM*,23µM*,0%,3.3µM*,25,3.3µM*
CC1(C(=O)NS(=O)(=O)C2CC2)CCCN(C(=O)c2cc3ccccc3s2)C1 (stereo not drawn),9%,13%,0%,0.82µM*,14,0.65µM*
Cc1noc2c(-c3cccnc3N3CC(O)C3)cc(-c3ccccc3)nc12,.,.,6%[176 µM],.,.,.
O=C1C(=C(O)c2ccccc2)C(=O)c2ccccc21,0%[9.24 µM],-29%,?,-14%,5,?

# High-throughput results from PubChem.
